Compound activity deposited in PubChem BioAssay by several laboratories.
The list is not random: actives were taken first. Their share in the collection is about 4.7%.
3CLpro inhibitor – SARS-CoV 3CLpro protease inhibitors, primary screen, biochemical, quenched FRET; Replicase polyprotein 1ab (Severe acute respiratory syndrome coronavirus), P0C6X7; recombinant SARS-CoV 3CLpro, quenched FRET peptide cleavage; inhibition, % at 6 µM; 290,000 tested, 0.14% active; AID 1706, 2009; in the data active = inhibition above about 12%
CCHF vOTU inh – CCHFV vOTU protease inhibitors, primary screen, biochemical, Pep-AMC substrate, fluorescence; 370,000 tested, 0.55% active; inhibition, % at 11.5 µM; Crimean-Congo hemorrhagic fever virus L polyprotein viral ovarian tumor (vOTU) protease …; AID 651958, 2012; in the data active = inhibition above about 30%; note: 0% = vehicle wells with enzyme and 100% = no enzyme wells
VHR inh abs – VHR1 phosphatase inhibitors, primary screen, biochemical, absorbance, uHTS. recombinant VHR phosphatase, pNPP absorbance. inhibition, % at 13.3 µM. Dual specificity protein phosphatase 3 (Homo sapiens), P51452. 290,000 tested, 0.52% active; in the data active = inhibition above about 50%
Target sequence (P51452 whole entry, looked up): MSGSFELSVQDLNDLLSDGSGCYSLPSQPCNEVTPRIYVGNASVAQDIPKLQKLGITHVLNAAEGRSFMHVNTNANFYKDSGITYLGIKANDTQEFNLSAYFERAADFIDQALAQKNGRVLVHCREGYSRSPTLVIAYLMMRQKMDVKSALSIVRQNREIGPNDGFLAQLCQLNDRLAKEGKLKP
GDH-TPI counter-1 – GDH-TPI coupling enzyme inhibitors, primary screen, artefact control for M. tuberculosis FBA inhibitor project, biochemical, absorbance, full deck. GDH-TPI coupled enzyme counterscreen, NADH absorbance. inhibition, % at 4.8 µM. 360,000 tested, 1.2% active; in the data active = inhibition above about 30%;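 note: 0% = DMSO wells and 100% = wells lacking the enzyme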
Mtb FBA inh – Mtb FBA enzyme inhibitors, primary screen, biochemical, fluorescence, strain H37Rv. Fructose-bisphosphate aldolase (Mycobacterium tuberculosis (strain ATCC 25618 / H37Rv)), …. purified M. tuberculosis FBA, fluorescence read-out. inhibition, % at 1 µM. 360,000 tested, 2.3% active;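 note: 0% = vehicle and 100% = reference inhibitor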
Target sequence (P9WQA3 whole entry, looked up): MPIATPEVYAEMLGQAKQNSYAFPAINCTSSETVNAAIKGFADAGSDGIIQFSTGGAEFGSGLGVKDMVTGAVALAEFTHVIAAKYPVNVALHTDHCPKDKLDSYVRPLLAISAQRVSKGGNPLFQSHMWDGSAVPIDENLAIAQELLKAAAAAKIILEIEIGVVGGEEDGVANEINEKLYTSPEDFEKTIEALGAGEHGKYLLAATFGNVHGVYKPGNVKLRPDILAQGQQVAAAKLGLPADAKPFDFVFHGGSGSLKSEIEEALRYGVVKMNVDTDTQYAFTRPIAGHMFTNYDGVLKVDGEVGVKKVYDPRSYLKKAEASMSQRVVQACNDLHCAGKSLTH
RecA splice inh – Mtb RecA intein splicing inhibitors, primary screen, biochemical, fluorescence, HTS | Protein RecA (Mycobacterium tuberculosis (strain ATCC 25618 / H37Rv)), P9WHJ3 | cell-free RecA intein splicing | inhibition, % (concentration not given with the values) | 290,000 tested, 0.75% active; in the data active = inhibition above about 30%;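 note: 0% = vehicle wells and 100% = reference inhibitor control wells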
Mtb FBA inh conf – M. tuberculosis aldolase blockers, biochemical, fluorescence, strain H37Rv, confirmation; shares compounds with Mtb FBA inh; purified M. tuberculosis FBA, fluorescence read-out; inhibition, % at 1 µM; 5,600 tested, 78% active;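 note: 0% = vehicle wells and 100% = reference inhibitor wells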
GDH-TPI counter-2 – GDH-TPI coupling enzyme inhibitors, artefact control for M. tuberculosis FBA inhibitor project, biochemical, fluorescence, high throughput | inhibition, % at 1 µM | shares compounds with Mtb FBA inh | GDH-TPI coupled enzyme counterscreen | 5,600 tested, 81% active; in the data active = inhibition above about 10%
GDH-TPI dose – GDH-TPI coupling enzyme inhibitors, dose response, artefact control for M. tuberculosis FBA inhibitor project, biochemical, fluorescence, IC50 | IC50, µM | shares compounds with Mtb FBA inh | GDH-TPI coupled enzyme assay, artifact counterscreen | 170 tested, 79% active; call rule not given here
Active calls of the source: *; / = no result shown; + = active, no number. Cut-off read from the data, not from the text of the source, unless noted: active = inhibition above about 27%; inactive = the rest.

SMILES	3CLpro inhibitor	CCHF vOTU inh	VHR inh abs	GDH-TPI counter-1	Mtb FBA inh	RecA splice inh	Mtb FBA inh conf	GDH-TPI counter-2	others
CCC(C)(C)n1nnnc1CN1CCC(NC(=O)c2ccc(Br)cc2)CC1	-1	6	-10	4	33*	3	4	-2
COc1ccccc1[C@H]1C(c2cccc(C)c2)=NN(c2ccccc2)[C@@H]1CO	/	-46	/	20	44*	/	108*	114*
N#Cc1cc2cc3c(cc2nc1NCCNC(=S)NCCCN1CCOCC1)OCO3	-4	-40	7	-3	69*	-107	133*	111*
CCOC(=O)COc1ccc2c(c1)C(=O)CC1(CCN(C(C)=O)CC1)O2	1	-162	18	12	57*	-7	+	+
COc1ccc(-c2ccc(C(=O)NCc3ccco3)c3occc23)c(C)c1	/	0	/	-3	28*	/	56*	50*
CCC(c1nc2ccccc2[nH]1)n1c(C)nc2ccccc21 (configuration not stated)	/	-11	/	/	/	/	/	/
CCOC(=O)C1CCCN(CC(=O)Nc2c(C(=O)OC)[nH]c3ccccc23)C1 (configuration not stated)	0	-1	39	13	9	1	/	/
COc1cc(C#Cc2c(-c3ccccc3OC)oc3ccccc23)cc(OC)c1	/	3	/	24	34*	/	0	2
COC(=O)c1cc(C(=O)N2CCc3ccccc32)cc([N+](=O)[O-])c1	2	11	1	4	0	/	/	/
COCCNC(=O)/C(C#N)=C/c1c(N2CCN(c3ccc(OC)cc3)CC2)nc2c(C)cccn2c1=O	4	-101	34	2	80*	-50	73*	58*
C=CCCC(=O)N1CCC(C(=O)NCC2COc3ccccc3O2)CC1 (configuration not stated)	/	-4	/	/	/	/	/	/
COc1ccccc1-n1c(SCc2cc(=O)oc3cc(O)ccc23)nc2ccccc2c1=O	2	7	-7	8	72*	7	2	2
CC(=O)c1cccc(NC(=O)Cn2cnc(S(=O)(=O)N3CCC(C)CC3)c2)c1	2	/	-9	18	1	-2	/	/
Cc1cc(C)n(-c2nc(NCc3cccnc3)c3c4c(sc3n2)COC(C)(C)C4)n1	0	-66	0	14	63*	2	81*	63*
COc1cccc(CN(C(=O)c2ccc([N+](=O)[O-])cc2)C2CCS(=O)(=O)C2)c1 (configuration not stated)	2	21	15	12	64*	0	101*	79*
Clc1cccc(Oc2ncc(CN3CCOCC3)s2)c1	3	0	29	4	2	1	/	/
O=C(NCc1ccccc1)Nc1cccn(Cc2ccc(F)cc2)c1=O	0	-28	-2	-7	14	3	/	/
O=C(NCCc1ccc(F)cc1)c1ccc2c(=O)n3c(nc2c1)CCC3	/	20	/	12	6	-2	/	/
Cc1c(SCCO)c(=O)[nH]c2cc3c(cc12)OCO3	1	-39	-28	17	35*	/	127*	120*
Cc1csc(SCC(=O)N(C)CC(=O)Nc2ccc(F)cc2)n1	-5	/	13	-6	28*	0	29*	13*
Fc1ccc(-c2nn(-c3ccccc3)cc2CNCc2ccccc2)cc1	2	-7	6	1	2	11	/	/
Cc1cc(OCC(=O)NCc2cccnc2)c2c(C)c(Cc3ccccc3)c(=O)oc2c1	1	-2	0	0	12	0	/	/
COc1cc(NCc2ccccc2O)c2ncccc2c1	-2	9	21	-1	0	1	/	/
COc1ccc(-c2nc(C(=O)NCCCN3CCOCC3)cc3c2[nH]c2ccccc23)cc1OC	-7	-33	20	15	50*	0	61*	46*
Cc1ccc(N(CC(=O)NCc2ccccc2)C(=O)c2csnn2)c(C)c1	2	4	36	2	0	1	/	/
SMILES	3CLpro inhibitor	CCHF vOTU inh	VHR inh abs	GDH-TPI counter-1	Mtb FBA inh	RecA splice inh	Mtb FBA inh conf	GDH-TPI counter-2	others
COc1cc(OC)cc(-c2c(-c3cccs3)c3cc(-c4cccc5[nH]ccc45)ccc3n2C)c1	/	0	/	21	47*	/	112*	79*
CCOC(=O)c1cn2nc(Oc3ccc(C(=O)OC)cc3)ccc2n1	11	-23	28	10	100*	4	+	+
Cc1cccc(C)c1NC(=O)CNC(=O)c1ccccc1OCc1ccccc1	/	5	/	-1	-2	1	/	/
COc1ccc(-c2cc(C(=O)NN=Cc3ccc(-c4ccccc4)cc3)[nH]n2)cc1	/	-4	/	/	/	/	/	/
CC(C)Oc1cccc(C(=O)C2CCCN(C(=O)c3cc(C(F)(F)F)[nH]n3)C2)c1 (configuration not stated)	2	28	43	0	1	-1	/	/
Nc1c(C(=O)OCC2CCCO2)c2nc3ccccc3nc2n1C1CCCC1 (configuration not stated)	-3	-97	4	10	49*	-17	82*	58*
Cc1ccc(Sc2cnn(-c3ccccc3)c(=O)c2Cl)cc1	-8	8	32	15	2	1	/	/
CCCn1nc(NS(=O)(=O)c2cccc3nonc23)c2cc3cc(C)ccc3nc21	8	14	4	12	-1	1	/	/
Cc1cccc(C(=O)N/N=C/c2ccc[nH]2)c1	3	14	-6	21	1	2	/	/
CN1CCN(S(=O)(=O)c2ccc(NS(=O)(=O)c3ccccc3)cc2)CC1	-4	4	10	-7	-1	-1	/	/
CC(=O)Nc1nn(C)c2nc(C)cc(C)c12	-1	-15	-7	-13	39*	/	59*	50*
Cc1cc(N2CCC(C)CC2)nc2ccc(N3C(=O)CCC3=O)cc12	0	-45	-4	10	59*	3	98*	79*
